# Experimental data published in PubChem BioAssay (Tox21).
# Records with an inconclusive call do not appear. A call without a number means that no potency is given here. Values without a mark were called inactive. The source made the active and inactive calls. Unless noted, calls come from the whole dose curve; as a rule, active = well fitted curve in the direction sought with a large enough effect in the repeat runs; inconclusive = weak or mixed curves; inactive = no such curve, though single readings can be large; an effect the other way counts as inactive or inconclusive.
# How the values were obtained:
# [1] = qHTS assay to identify small molecule agonists of the RXR signaling pathway - cell viability counter screen (AID 1159529);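 note: HEK 293T cells carrying an RXR-alpha UAS beta-lactamase reporter; series mostly up to about 77 µM; nearly all actives have a fitted effect of over 50% in size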
# Procedure, shortened: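 Viability read-out for the RXR-alpha agonist qHTS: luminescent CellTiter-Glo signal after 30 min at RT. HEK 293T bla reporter cells, 2% charcoal-stripped FBS, 16 hr compound incubation; tetraoctyl ammonium bromide as cytotoxic control.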
# [2] = qHTS assay to identify small molecule antagonists of the retinoid acid receptor (RAR) signaling pathway - cell viability counter screen (AID 1159551); note: nearly all actives have a fitted effect of over 35% in size
# Procedure, shortened: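 Measured by luminescent ATP detection, viability reflects C3RL4 cells treated 6 h at 37 C with test chemicals in the presence of 1 uM (final) retinol.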
# [3] = qHTS assay to identify small molecule antagonists of the retinoic acid receptor (RAR) signaling pathway (AID 1159552; note: nearly all actives have a fitted effect of over 50% in size)
# Procedure, shortened: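 Using a RARE-driven luciferase construct in C3RL4 cells, retinol at 1 uM final provided the agonist stimulus while compounds were co-applied. After 6 hours at 37 C, luminescence was recorded to flag inhibitors of retinol signaling.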
# [4] = qHTS assay to identify small molecule agonists of the retinoic acid receptor (RAR) signaling pathway (AID 1159553)
# Procedure, shortened: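 6 hr compound exposure (DMSO vehicle) of overnight-plated C3RL4 RARE-luc cells at 37 C; luminescence quantified after 30 min RT with luciferase reagent.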
# [5] = qHTS assay to identify small molecule antagonists of the estrogen related receptor (ERR) signaling pathway from Tox21 library - cell viability counter screen (AID 1224834); note: nearly all actives have a fitted effect of over 30% in size; note: potency is the fitted concentration of half-maximal effect
# Procedure, shortened: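 Seeded ERR cells were rested 6 h at 37 C/5% CO2 before compounds, positive and negative controls or DMSO were added. Incubation continued for 17.5 h, and viability was then quantified by CellTiter-Fluor fluorescence.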
# [6] = biological target: Luciferin 4-monooxygenase (Photinus pyralis) (UniProt P08659); assay: qHTS assay to identify small molecule inhibitors of firefly luciferase (AID 1224835); note: series mostly up to about 120 µM; nearly all actives have a fitted effect of over 25% in size
# Chain of Luciferin 4-monooxygenase (Photinus pyralis) (P08659 whole entry, looked up): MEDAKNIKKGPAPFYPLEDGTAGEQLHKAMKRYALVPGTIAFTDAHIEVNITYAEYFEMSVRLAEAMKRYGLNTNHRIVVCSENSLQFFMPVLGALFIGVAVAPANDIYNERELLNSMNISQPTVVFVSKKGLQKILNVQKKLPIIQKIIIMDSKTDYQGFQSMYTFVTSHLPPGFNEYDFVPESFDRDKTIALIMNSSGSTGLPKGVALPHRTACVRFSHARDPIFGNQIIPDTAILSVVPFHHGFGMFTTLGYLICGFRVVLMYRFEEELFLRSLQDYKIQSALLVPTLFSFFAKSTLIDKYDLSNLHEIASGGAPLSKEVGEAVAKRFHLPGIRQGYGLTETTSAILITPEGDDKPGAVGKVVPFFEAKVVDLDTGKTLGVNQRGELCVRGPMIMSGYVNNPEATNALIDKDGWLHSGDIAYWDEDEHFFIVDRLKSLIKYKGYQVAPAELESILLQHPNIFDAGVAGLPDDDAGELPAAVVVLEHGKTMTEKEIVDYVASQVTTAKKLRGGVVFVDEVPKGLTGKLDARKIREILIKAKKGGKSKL
# Procedure, shortened: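 Biochemical qHTS: compounds run as interplate titrations against purified firefly enzyme, with D-luciferin and ATP each at its KM concentration. Light output recorded by CCD imaging.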
# [7] = qHTS assay to identify small molecule agonists of the constitutive androstane receptor (CAR) signaling pathway - cell viability counter screen (AID 1224836); note: nearly all actives have a fitted effect of over 45% in size; note: potency is the fitted concentration of half-maximal effect; for viability change, negative = cytotoxic: series mostly up to about 92 µM
# Procedure, shortened: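 Multiplexed viability check: HepG2-CYP2B6-hCAR cells, 15-point compound dosing, 0.75 uM PK11195 final, 23 h at 37 C, CellTiter-Fluor fluorescence.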
# [8] = qHTS assay to identify small molecule antagonists of the constitutive androstane receptor (CAR) signaling pathway - cell viability counter screen (AID 1224837); note: nearly all actives have a fitted effect of over 45% in size; note: potency is the fitted concentration of half-maximal effect; for activity change, negative = cytotoxicity: series mostly up to about 92 µM
# Procedure, shortened: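 To flag cytotoxic false antagonists, HepG2 hCAR/CYP2B6-2.2kb cells were treated 23 hr with 15-concentration compound series and 50 nM CITCO at 37 C/5% CO2; CellTiter-Fluor fluorescence was the measured end point.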
# [9] = biological target: Nuclear receptor subfamily 1 group I member 3 (Homo sapiens) (UniProt Q14994); assay: qHTS assay to identify small molecule antagonists of the constitutive androstane receptor (CAR) signaling pathway (AID 1224838);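 note: HepG2 cells stably expressing hCAR with CYP2B6 luciferase reporter stimulated by CITCO; nearly all actives have a fitted effect of over 40% in size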
# Chain of Nuclear receptor subfamily 1 group I member 3 (Homo sapiens) (Q14994 whole entry, looked up): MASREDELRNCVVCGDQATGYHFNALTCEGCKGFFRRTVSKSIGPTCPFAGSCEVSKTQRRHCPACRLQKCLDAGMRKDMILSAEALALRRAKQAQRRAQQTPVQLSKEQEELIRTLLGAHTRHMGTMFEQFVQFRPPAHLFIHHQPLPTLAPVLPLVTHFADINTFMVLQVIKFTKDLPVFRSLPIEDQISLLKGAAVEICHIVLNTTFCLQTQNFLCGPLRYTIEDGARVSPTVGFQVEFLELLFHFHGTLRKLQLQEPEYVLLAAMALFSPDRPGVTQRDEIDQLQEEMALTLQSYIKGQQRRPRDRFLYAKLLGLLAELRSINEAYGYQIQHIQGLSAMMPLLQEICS
# Procedure, shortened: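 Human hepatoma HepG2 cells expressing hCAR and a CYP2B6 promoter (2.2 kb) luciferase construct; compound titration (15 points) with 50 nM CITCO final, 24 h at 37 C/5% CO2; luminescence via ONE-Glo after 30 min at room temperature.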
# [10] = biological target: Nuclear receptor subfamily 1 group I member 3 (Homo sapiens) (UniProt Q14994); assay: qHTS assay to identify small molecule agonists of the constitutive androstane receptor (CAR) signaling pathway (AID 1224839); note: nearly all actives have a fitted effect of over 15% in size; note: potency is the fitted concentration of half-maximal effect;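 for activation: HepG2 cells stably carrying human CAR and a CYP2B6 luciferase reporter; series mostly up to about 92 µM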
# Procedure, shortened: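 Using human hepatoma HepG2 cells engineered with hCAR and a CYP2B6-2.2kb reporter, 15-concentration compound series were incubated 24 h alongside PK11195 at 0.75 uM final, with luminescence quantified afterwards.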
# [11] = qHTS assay to identify small molecule antagonists of the estrogen related receptor signaling pathway with the pleiotropic PPARgamma coactivator (PGC) from Tox21 10K library - cell viability counter screen (AID 1224840; active = well fitted cell-killing curve with a large enough effect in the repeat runs, not every such curve was filed as active; note: nearly all actives have a fitted effect of over 40% in size; note: potency is the fitted concentration of half-maximal effect)
# Procedure, shortened: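 Seeded PGC/ERR cells (2,000/well, 6 h, 37 C/5% CO2) get compound by pin tool; 17.5 h incubation at 37 C; CellTiter-Fluor added, 30 min, fluorescence measured.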
# [12] = biological target: Thyrotropin receptor (Homo sapiens) (UniProt P16473); assay: qHTS assay to identify small molecule agonists of the thyroid stimulating hormone receptor (TSHR) signaling pathway (AID 1224843; calls by dose curve; note: nearly all actives have a fitted effect of over 45% in size)
# Chain of Thyrotropin receptor (Homo sapiens) (P16473 whole entry, looked up): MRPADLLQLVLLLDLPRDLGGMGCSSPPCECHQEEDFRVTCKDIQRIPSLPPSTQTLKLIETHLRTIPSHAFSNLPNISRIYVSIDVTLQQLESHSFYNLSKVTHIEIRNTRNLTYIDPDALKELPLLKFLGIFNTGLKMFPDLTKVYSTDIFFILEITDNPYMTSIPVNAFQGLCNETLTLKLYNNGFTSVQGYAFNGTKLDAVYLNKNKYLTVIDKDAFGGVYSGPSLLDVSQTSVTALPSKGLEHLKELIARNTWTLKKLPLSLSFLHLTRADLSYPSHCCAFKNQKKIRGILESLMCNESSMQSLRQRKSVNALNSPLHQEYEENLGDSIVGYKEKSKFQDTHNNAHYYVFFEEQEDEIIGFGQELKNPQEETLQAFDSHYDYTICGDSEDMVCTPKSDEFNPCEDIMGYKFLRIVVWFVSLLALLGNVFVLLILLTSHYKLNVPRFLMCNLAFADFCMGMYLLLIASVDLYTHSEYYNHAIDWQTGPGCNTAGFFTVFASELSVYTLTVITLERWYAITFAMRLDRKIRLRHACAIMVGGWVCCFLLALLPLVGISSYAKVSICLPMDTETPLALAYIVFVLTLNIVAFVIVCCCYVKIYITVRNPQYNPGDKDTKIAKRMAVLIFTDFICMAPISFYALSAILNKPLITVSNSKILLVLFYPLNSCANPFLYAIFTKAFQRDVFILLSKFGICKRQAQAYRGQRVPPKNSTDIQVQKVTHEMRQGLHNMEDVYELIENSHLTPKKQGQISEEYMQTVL
# Procedure, shortened: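 Agonist-mode screen: TSHR HEK293 cells received test chemicals for half an hour at room temperature, then HTRF cAMP detection reagents for one hour prior to fluorescence measurement. Each chemical ran as a 15-concentration series, triplicated.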
# [13] = qHTS assay to identify small molecule agonists of the hypoxia (HIF-1) signaling pathway - cell viability counter screen (AID 1224844; calls by dose curve; note: nearly all actives have a fitted effect of over 50% in size)
# Procedure, shortened: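 HRE-bla ME-180; 0.5% dFBS; cpd 17 h, 37C, 5% CO2; CellTiter-Glo lum., 30 min RT, post-FRET read, same wells.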
# [14] = qHTS assay to identify small molecule agonists of the estrogen related receptor signaling pathway with the pleiotropic PPARgamma coactivator (PGC) from Tox21 10K library (AID 1224842); note: nearly all actives have a fitted effect of over 15% in size
# Procedure, shortened: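 PGC/ERR reporter cell line, 2,000 cells per well, incubated 6 h at 37 C before 23 nL compound in DMSO was added. After 18 h at 37 C, One-Glo luminescence read following 30 min at room temperature.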
# [15] = qHTS assay to identify small molecule antagonists of the estrogen related receptor signaling pathway with the pleiotropic PPARgamma coactivator (PGC) from Tox21 10K library (AID 1224841; call rule not given here; note: series mostly up to about 92 µM; actives are mostly falling curves and most rising ones were filed inactive; nearly all actives have a fitted effect of over 50% in size)
# Procedure, shortened: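 Test chemicals dissolved in DMSO were applied to pre-incubated (6 h) PGC/ERR cells at 2,000 cells/well for an 18 h, 37 C treatment; reporter luminescence was then read using One-Glo.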
structure (smiles),measurement,setting,value
NCc1ccccc1Sc1ccccc1CO,Potency,[1],inactive
same,Potency,[2],inactive
same,Potency,[3],inactive
same,Potency,[4],inactive
same,Potency,[5],inactive
same,Potency,[6],inactive
same,Potency,[7],inactive
same,Potency,[8],inactive
same,Potency,[9],inactive
same,Potency,[10],inactive
same,Potency,[11],inactive
same,Potency,[12],inactive
same,Potency,[13],inactive
Nc1ccccc1S(=O)(=O)c1ccccc1,Potency,[1],inactive
same,Potency,[2],inactive
same,Potency,[3],inactive
same,Potency,[4],inactive
same,Potency,[5],inactive
same,Potency,[6],inactive
same,Potency,[7],inactive
same,Potency,[8],inactive
same,Potency,[9],inactive
same,Potency,[10],68.6 µM (active)
same,Potency,[11],inactive
same,Potency,[14],inactive
same,Potency,[13],inactive
Cc1ncc(CO)c(C=O)c1O,Potency,[1],inactive
same,Potency,[2],inactive
same,Potency,[3],inactive
same,Potency,[4],inactive
same,Potency,[5],inactive
same,Potency,[6],inactive
same,Potency,[7],inactive
same,Potency,[8],inactive
same,Potency,[9],inactive
same,Potency,[10],inactive
same,Potency,[11],inactive
same,Potency,[15],inactive
same,Potency,[14],inactive
same,Potency,[12],inactive
same,Potency,[13],inactive
COc1ccc2cccc(CCNC(C)=O)c2c1,Potency,[1],inactive
same,Potency,[2],inactive
same,Potency,[3],inactive
same,Potency,[4],inactive
same,Potency,[5],inactive
same,Potency,[6],inactive
same,Potency,[7],inactive
same,Potency,[8],inactive
same,Potency,[9],inactive
same,Potency,[11],inactive
same,Potency,[13],inactive
O=C1C(O)=C(O)C(=O)C(O)=C1O,Potency,[1],inactive
same,Potency,[2],inactive
same,Potency,[3],inactive
same,Potency,[4],inactive
same,Potency,[5],inactive
same,Potency,[6],inactive
same,Potency,[7],inactive
same,Potency,[8],inactive
same,Potency,[9],inactive
same,Potency,[10],inactive
same,Potency,[11],inactive
same,Potency,[13],inactive
O=C(O)c1ccc(S(=O)(=O)O)cc1C(=O)O,Potency,[1],inactive
same,Potency,[2],inactive
same,Potency,[3],inactive
same,Potency,[4],inactive
same,Potency,[5],inactive
same,Potency,[6],inactive
same,Potency,[7],inactive
same,Potency,[8],inactive
same,Potency,[9],inactive
same,Potency,[10],inactive
same,Potency,[11],inactive
same,Potency,[14],inactive
same,Potency,[12],inactive
same,Potency,[13],inactive
O=C1CCC(=O)O1,Potency,[1],inactive
same,Potency,[2],inactive
same,Potency,[3],inactive
same,Potency,[4],inactive
same,Potency,[5],inactive
same,Potency,[6],inactive
same,Potency,[7],inactive
same,Potency,[8],inactive
same,Potency,[9],inactive
same,Potency,[10],inactive
same,Potency,[11],inactive
same,Potency,[15],inactive
same,Potency,[13],inactive
CC1(c2ccccc2)OC(C(=O)O)=CC1=O (stereo unspecified),Potency,[1],inactive
same,Potency,[2],inactive
same,Potency,[3],inactive
same,Potency,[4],inactive
same,Potency,[5],inactive
same,Potency,[6],inactive
same,Potency,[7],inactive
same,Potency,[8],inactive
same,Potency,[9],inactive
same,Potency,[10],inactive
same,Potency,[11],inactive
same,Potency,[12],inactive
same,Potency,[13],inactive
CCCCCCCCCCCC(=O)OC[C@@H](O)[C@H]1OC[C@H](OCCO)[C@H]1OCCO,Potency,[1],inactive
same,Potency,[2],inactive
same,Potency,[3],inactive
same,Potency,[4],inactive
same,Potency,[5],inactive
same,Potency,[6],inactive
same,Potency,[7],inactive
same,Potency,[8],inactive
same,Potency,[9],inactive
same,Potency,[10],inactive
same,Potency,[11],inactive
same,Potency,[12],inactive
same,Potency,[13],inactive
COc1ccc(C)cc1[N+](=O)[O-],Potency,[1],inactive
same,Potency,[2],inactive
same,Potency,[3],inactive
same,Potency,[4],inactive
same,Potency,[5],inactive
same,Potency,[6],inactive
same,Potency,[7],inactive
same,Potency,[8],inactive
same,Potency,[9],inactive
same,Potency,[10],inactive
same,Potency,[11],inactive
same,Potency,[14],inactive
same,Potency,[12],inactive
same,Potency,[13],inactive
COCCCN1CCC(NC(=O)c2cc(Cl)c(N)c3c2OCC3)CC1,Potency,[1],inactive
same,Potency,[2],inactive
same,Potency,[3],inactive
same,Potency,[4],inactive
same,Potency,[5],inactive
same,Potency,[6],inactive
same,Potency,[7],inactive
same,Potency,[8],inactive
same,Potency,[9],inactive
same,Potency,[10],inactive
same,Potency,[11],inactive
same,Potency,[12],inactive
same,Potency,[13],inactive
Nc1ccc(S(=O)(=O)Nc2ccccc2)cc1,Potency,[1],inactive
same,Potency,[2],inactive
same,Potency,[3],inactive
same,Potency,[4],inactive
same,Potency,[5],inactive
same,Potency,[6],inactive
same,Potency,[7],inactive
same,Potency,[8],inactive
same,Potency,[9],inactive
same,Potency,[10],inactive
same,Potency,[11],inactive
same,Potency,[12],inactive
same,Potency,[13],inactive
NCC(=O)O,"activity change, negative = cytotoxicity",[1],4.74% [at 15.8 µM]
same,"activity change, negative = cytotoxicity",[2],-0.228% [at 19 µM]
same,"activity, negative = inhibition",[3],0.472% [at 19 µM]
same,Potency,[4],inactive
same,"viability change, negative = cytotoxic",[5],2.45% [at 19 µM]
same,"activity change, negative = inhibition",[6],-0.476% [at 23.6 µM]
same,"viability change, negative = cytotoxic",[7],-11.9% [at 19 µM]
same,"activity change, negative = cytotoxicity",[8],-8.8% [at 19 µM]
same,"activity, negative = inhibition",[9],-5.57% [at 19 µM]
same,"viability change, negative = cytotoxic",[11],0.187% [at 19 µM]
same,activation,[12],-1.56% [at 19 µM]
same,"activity change, negative = cytotoxicity",[13],0.428% [at 15.8 µM]
COc1cc2nc(N3CCN(C(=O)C4COc5ccccc5O4)CC3)nc(N)c2cc1OC (stereo unspecified),Potency,[1],inactive
same,Potency,[2],inactive
same,Potency,[3],inactive
same,Potency,[4],inactive
same,Potency,[5],29.8 µM (active)
same,Potency,[6],inactive
same,Potency,[7],inactive
same,Potency,[8],inactive
same,Potency,[9],inactive
same,Potency,[10],inactive
same,Potency,[12],inactive
same,Potency,[13],inactive
CCOC(=O)Cc1cccc2ccccc12,Potency,[1],inactive
same,Potency,[2],inactive
same,Potency,[3],inactive
same,Potency,[4],inactive
same,Potency,[5],inactive
same,Potency,[6],inactive
same,Potency,[7],inactive
same,Potency,[8],inactive
same,Potency,[9],inactive
same,Potency,[10],30.6 µM (active)
same,Potency,[11],inactive
same,Potency,[15],inactive
same,Potency,[13],inactive
C=CCOc1ccccc1OCC(O)CNC(C)C (stereo unspecified),Potency,[1],inactive
same,Potency,[2],inactive
same,Potency,[3],inactive
same,Potency,[4],inactive
same,Potency,[5],inactive
same,Potency,[6],inactive
same,Potency,[7],inactive
same,Potency,[8],inactive
same,Potency,[9],inactive
same,Potency,[10],inactive
same,Potency,[11],inactive
same,Potency,[15],inactive
same,Potency,[13],inactive
CCOc1ccc(N=Nc2ccc(/C=C/c3ccc(N=Nc4ccc(OCC)cc4)cc3S(=O)(=O)O)c(S(=O)(=O)O)c2)cc1,Potency,[1],inactive
same,Potency,[2],inactive
same,Potency,[3],inactive
same,Potency,[4],inactive
same,Potency,[5],24 µM (active)
same,Potency,[6],inactive
same,Potency,[7],24 µM (active)
same,Potency,[8],21.4 µM (active)
same,Potency,[10],inactive
same,Potency,[11],47.8 µM (active)
same,Potency,[13],inactive
CCNc1cc(O)ccc1C,Potency,[1],inactive
same,Potency,[2],inactive
same,Potency,[3],inactive
same,Potency,[4],inactive
same,Potency,[5],inactive
same,Potency,[6],inactive
same,Potency,[7],inactive
same,Potency,[8],inactive
same,Potency,[9],inactive
same,Potency,[11],inactive
same,Potency,[15],inactive
same,Potency,[14],inactive
same,Potency,[13],inactive
